An excerpt weighted towards active compounds, which were near 5% of everything screened.
EBI2 antag: blocks human EBI2 receptor beta-arrestin signaling; 360,000 tested, 0.81% active; P32249; EBI2 beta-arrestin recruitment, luminescence, 7a,25-OHC stimulated; inhibition, % at 5 µM; in the data active = inhibition above about 38%;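 note: enzyme fragment complementation signal reports receptor beta-arrestin coupling in cells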
SENP6 inh: inhibitors of human SENP6 protease. Q9GZR1. Recombinant SENP6 catalytic domain, aminoluciferin luminescence. inhibition, % at 10 µM. 330,000 tested, 1.8% active. AID 2599;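 active = inhibition above about 50% at the single tested dose, limit read from the data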
AHR act: activators of human aryl hydrocarbon receptor; P35869; AHR-responsive luciferase reporter cells, luminescence; activation, % at 5 µM; 320,000 tested, 2.5% active; AID 2796; in the data active = activation above about 47%
Target sequence (P35869 whole entry, looked up): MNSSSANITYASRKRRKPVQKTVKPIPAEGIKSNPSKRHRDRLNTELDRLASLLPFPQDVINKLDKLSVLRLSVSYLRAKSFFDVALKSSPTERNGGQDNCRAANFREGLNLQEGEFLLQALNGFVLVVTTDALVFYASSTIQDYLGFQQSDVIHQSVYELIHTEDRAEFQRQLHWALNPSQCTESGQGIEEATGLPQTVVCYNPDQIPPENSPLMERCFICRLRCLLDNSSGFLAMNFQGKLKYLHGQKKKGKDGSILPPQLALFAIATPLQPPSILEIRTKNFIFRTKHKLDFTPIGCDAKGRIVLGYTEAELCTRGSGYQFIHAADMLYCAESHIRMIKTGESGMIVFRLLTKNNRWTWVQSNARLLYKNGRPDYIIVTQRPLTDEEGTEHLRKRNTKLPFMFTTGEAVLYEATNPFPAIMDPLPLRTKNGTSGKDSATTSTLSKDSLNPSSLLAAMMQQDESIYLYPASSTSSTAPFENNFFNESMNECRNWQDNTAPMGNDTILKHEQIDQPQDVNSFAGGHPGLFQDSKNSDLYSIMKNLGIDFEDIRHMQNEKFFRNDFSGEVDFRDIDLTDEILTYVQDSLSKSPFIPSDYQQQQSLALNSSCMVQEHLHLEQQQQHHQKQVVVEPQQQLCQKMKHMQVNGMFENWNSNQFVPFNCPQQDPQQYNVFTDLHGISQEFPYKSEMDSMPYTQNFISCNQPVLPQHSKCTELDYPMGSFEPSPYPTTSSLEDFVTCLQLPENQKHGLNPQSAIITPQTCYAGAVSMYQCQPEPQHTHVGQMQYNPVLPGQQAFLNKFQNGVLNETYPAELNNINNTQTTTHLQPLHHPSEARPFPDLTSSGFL
SENP7 inh: SENP7 protease inhibition. 330,000 tested, 1.5% active. inhibition, % at 5 µM. recombinant SENP7, Z-RLRGG-aminoluciferin luminescence, 40 min. Q9BQF6;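 active = inhibition above about 50% at the single test dose, limit read from the data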
SENP8 block-1: blocks the human protease SENP8; purified SENP8, Z-RLRGG-aminoluciferin cleavage, luminescence; inhibition, % at 10 µM; 330,000 tested, 1.2% active; in the data active = inhibition above about 50%
SENP8 block-2: SENP8 (human) protease inhibition. inhibition, % at 20 µM. recombinant SENP8, Nedd8 substrate fluorescence. 360,000 tested, 0.64% active. AID 602440; in the data active = inhibition mostly above about 40%, no sharp cut-off; inactive = mostly below about 27%
Hits are given with their value.

How did O=C(N/N=C/c1ccc([N+](=O)[O-])o1)C(=O)Nc1ccc(C(=O)O)cc1 do in these assays?
EBI2 antag: inactive; SENP6 inh: inactive; AHR act: inactive; SENP7 inh: inactive; SENP8 block-1: inactive; SENP8 block-2: inactive

What do the screens show for `CCOC(=O)C(CC)/C(C)=N\NC(=O)c1ccccc1O` (stereo unspecified)?
EBI2 antag: inactive; SENP6 inh: inactive; AHR act: 55.6; SENP7 inh: inactive; SENP8 block-1: inactive; SENP8 block-2: inactive

Results for COc1cccc(OC)c1NC(=O)Cc1nn(C)c(=O)c2ccccc12 ?
EBI2 antag: inactive; SENP6 inh: inactive; AHR act: inactive; SENP7 inh: inactive; SENP8 block-1: inactive; SENP8 block-2: inactive

Results for O=C(CNc1ccccc1)c1ccc([N+](=O)[O-])cc1 ?
EBI2 antag: inactive; SENP6 inh: inactive; AHR act: 63; SENP7 inh: inactive; SENP8 block-1: inactive; SENP8 block-2: inactive

Results for CCCC1=[N+](CC(=O)c2ccccc2)CCn2c(C)ccc21 ?
EBI2 antag: inactive; SENP6 inh: inactive; AHR act: 49; SENP7 inh: inactive; SENP8 block-1: inactive; SENP8 block-2: inactive

What do the screens show for `O=C1C(NS(=O)(=O)c2ccc(Cl)cc2)=C(N2CCCCC2)C(=O)c2ccccc21`?
EBI2 antag: inactive; SENP6 inh: inactive; AHR act: inactive; SENP7 inh: inactive; SENP8 block-1: inactive; SENP8 block-2: 46

Results for Nc1cccc2c1C(=O)N(c1ccccc1)C2=O ?
EBI2 antag: inactive; SENP6 inh: inactive; AHR act: 49; SENP7 inh: inactive; SENP8 block-1: inactive; SENP8 block-2: inactive

What do the screens show for `N=C1C=CC=C2C1=NC1(CCCCC1)N2O`?
EBI2 antag: inactive; SENP6 inh: inactive; AHR act: inactive; SENP7 inh: inactive; SENP8 block-1: inactive; SENP8 block-2: 36

How did CCOc1ccc(-n2c(C)nc(O)c2N=Nc2ccccc2)cc1 do in these assays?
EBI2 antag: inactive; SENP6 inh: inactive; AHR act: inactive; SENP7 inh: inactive; SENP8 block-1: inactive; SENP8 block-2: 43

Results for O=C(CN(Cc1ccc(F)cc1)C(=O)c1csnn1)NC1CCCC1 ?
EBI2 antag: inactive; SENP6 inh: inactive; AHR act: inactive; SENP7 inh: inactive; SENP8 block-1: inactive; SENP8 block-2: inactive

Results for O=C(Nc1ccccc1)c1nccn1Cc1ccc(F)cc1 ?
EBI2 antag: inactive; SENP6 inh: inactive; AHR act: inactive; SENP7 inh: inactive; SENP8 block-1: inactive; SENP8 block-2: inactive

Results for CCCC(=O)Nc1nc(C)c(-c2csc(Nc3ccccc3C)n2)s1 ?
EBI2 antag: inactive; SENP6 inh: inactive; AHR act: inactive; SENP7 inh: inactive; SENP8 block-1: inactive; SENP8 block-2: inactive

How did C=CCn1c(C)cc(C(=O)CSc2n[nH]c(N)n2)c1C do in these assays?
EBI2 antag: inactive; SENP6 inh: inactive; AHR act: 50; SENP7 inh: inactive; SENP8 block-1: inactive; SENP8 block-2: inactive

Results for Clc1cccc(/C=N/Nc2ncnc3ccccc23)c1 ?
EBI2 antag: inactive; SENP6 inh: inactive; AHR act: inactive; SENP7 inh: inactive; SENP8 block-1: inactive; SENP8 block-2: inactive

Results for O=C(NNC(=O)c1ccc2c(=O)n3c(nc2c1)CCC3)c1ccc(F)cc1 ?
EBI2 antag: inactive; SENP6 inh: inactive; AHR act: 60; SENP7 inh: inactive; SENP8 block-1: inactive; SENP8 block-2: inactive

Results for O=c1[nH]c(Nc2ccccn2)cc2ccccc12 ?
EBI2 antag: inactive; SENP6 inh: 91; AHR act: inactive; SENP7 inh: 93; SENP8 block-1: 87; SENP8 block-2: inactive

How did COc1ccc(C2=NC(c3ccccc3)CO2)cc1 (stereo unspecified) do in these assays?
SENP6 inh: 70; AHR act: inactive; SENP7 inh: 50; SENP8 block-1: 63

How did O=C1CCCC(=O)C1=C1SCCCS1 do in these assays?
EBI2 antag: inactive; SENP6 inh: inactive; AHR act: inactive; SENP7 inh: inactive; SENP8 block-1: inactive; SENP8 block-2: inactive

Results for COCCCNC(=O)c1ccc2c3c(onc13)-c1ccccc1C2=O ?
EBI2 antag: inactive; SENP6 inh: 54.1; AHR act: inactive; SENP7 inh: inactive; SENP8 block-1: inactive; SENP8 block-2: 106.0

Results for O=[N+]([O-])c1cccc(-c2nc3ccc([N+](=O)[O-])cc3[nH]2)c1 ?
EBI2 antag: inactive; SENP6 inh: 99; AHR act: inactive; SENP7 inh: 93; SENP8 block-1: 94; SENP8 block-2: inactive
